Laboratory results reported in ChEMBL document CHEMBL3988442, “University of Dundee, Small-Polar-MMV Screening Library” (2021).
The campaign covered roughly 48,000 compounds. About 13,000 (27%) showed an effect of 50% or more. This is one part of the list.

tested on: Wolbachia pipientis; assay: Anti-Wolbachia Cell-Based Screen; assay type: functional; parameters: scale not given: in the data most compounds retested in dose-response had high values; settings: 5 µM

Row | SMILES | Percent Effect [%]
1 | COC(=O)C(CNC(=O)Nc1nncs1)Cc1ccc(O)cc1 (stereo not drawn) | -7.051
2 | Cc1cncc(C2CCN(Cc3ccsc3)CC2)n1 | 117.4
3 | Cn1cc(CN2C[C@@H]3CCCO[C@@H]3[C@H](N3CCCC3=O)C2)cn1.O=C(O)C(F)(F)F | -11.94
4 | CN(C)c1ncc2c(n1)N(C)CCN(CC1CC1)C2=O | 109.4
5 | O=C(CCc1ccc(Br)cc1)NCCc1nnc[nH]1 | 7.079
6 | Cc1cc(N)nc(SC2CCN(c3ccccc3F)C2=O)n1 (stereo not drawn) | 10.35
7 | Cc1c2ncn(CC(=O)c3ccccc3)c(=O)c2nn1C | 11.22
8 | N#Cc1ccc(OCCN2CCc3c(ncn3C3CC3)C2)cc1 | 2.68
9 | C[C@@H]1CN(S(=O)(=O)N2CCOCC2)C[C@@]1(O)C1CC1 | 13.89
10 | CN1CC(=O)N(c2cccc(F)c2)CC12CCN(CCO)C2.O=C(O)C(F)(F)F.O=C(O)C(F)(F)F (stereo not drawn) | 1.497
11 | CC1(C)Cc2c(cnn2-c2cccc(F)c2)C(NC2CCSCC2)C1 (stereo not drawn) | 7.076
12 | CNS(=O)(=O)c1ccc(CCC(=O)NCc2cccc(OC)c2)cc1 | 110.9
13 | CCCn1cnnc1CN(C)C(=O)CCC(=O)Nc1cc(C)ccc1F | -24.09
14 | CC(C)C(C)NC(=O)CN1CCSCC1 (stereo not drawn) | 15.54
15 | O=C(N1CCOCC1)N1C(CN2CCOCC2)[C@]2(O)CC[C@H]1CC2 (stereo partly drawn) | 118.3
16 | Cc1cc(CNS(C)(=O)=O)ccc1N(C)C | 110.2
17 | CN(C)S(=O)(=O)c1ccc(-c2nc(C#N)c(NC3CCCCC3)o2)o1 | 126.8
18 | CCCc1n[nH]c(C2CN(CCc3cccs3)CCO2)n1 (stereo not drawn) | 119.2
19 | Cc1cc(C)n(C2CN(C(=O)CN3C(=O)CSc4ccccc43)C2)n1 | 2.557
20 | O=C(CN1CCCC1)N1CCCC(CNS(=O)(=O)Cc2ccccc2)C1 (stereo not drawn) | 16.47
21 | CCOCCNc1nc(C2CCCC2)nc2c1cnn2C | -2.506
22 | Cc1ccc(Oc2ncccc2CNC2CCOCC2)cn1 | -4.901
23 | Nc1nccc(C2CN(Cc3ccc(-c4ccccc4C(=O)O)o3)C2)n1 | 91.52
24 | CN(Cc1cccc(Cl)c1)Cc1nnsc1Cl | -20.09
25 | Cl.Cl.c1c(CN2CCCC2)nc2n1CCNC2 | 4.335
26 | CC(C)Cc1ncc2c(n1)CN(c1nccc(N(C)C)n1)C2 | -11.83
27 | COC[C@@]12CCO[C@@H]1CCN(C(=O)C1CC(F)(F)C1)C2 | -30.77

Row | SMILES | Percent Effect [%]
28 | CN(C)C(=O)N1CCN(Cc2nnc(C(C)(C)C)o2)CC1 | 5.287
29 | O=C(NCC(O)c1ccoc1)Nc1cccs1 (stereo not drawn) | 112.3
30 | CN(C)c1ncccc1CNC(=O)N1CCN(C)c2ccccc2C1 | -11.25
31 | CN(c1ncccc1CNC(=O)c1cscn1)C1CCCCC1 | -0.9499
32 | O=C(Cc1ccc2c(c1)OCCO2)N1CCCC(n2ccnc2)C1 (stereo not drawn) | 5.657
33 | CCCC1(CO)CCCN(c2ncccc2F)C1 (stereo not drawn) | -3.484
34 | O=C1N(C2CCCCC2)C[C@H]2CN(C3CCC3)CCN12 | -8.618
35 | Cc1cc(C(=O)N2CCC(Nc3cccnc3)CC2)c(C)s1 | 98.75
36 | CC(C)c1nn(C)c(N(C)C)c1CNC1CCN(CC2CC2)CC1 | -26.39
37 | CC(C)N1[C@H](Cn2cncn2)C[C@@H]2CN(Cc3cccs3)CC[C@@H]21.O=C(O)C(F)(F)F | 3.978
38 | O=c1[nH]nc(CNc2ncc(Br)cn2)[nH]1 | 1.625
39 | CNc1oc(-c2cc(S(=O)(=O)N3CCCCCC3)c(C)o2)nc1C#N | 9.909
40 | CC(=O)N1CCO[C@@H]2CN(S(=O)(=O)C3CC3)C[C@@H]2C1 | 90.6
41 | CC(NCc1cccnc1)c1ccc(OCC(=O)NC2CC2)cc1 (stereo not drawn) | -5.583
42 | CN(C)c1ccc(C(=O)N2CCCN(Cc3cscn3)CC2)nn1 | 113.8
43 | CC(C)CCC(=O)NCC(=O)N1CCCCCC1c1ccco1 (stereo not drawn) | 14.42
44 | CC(=O)N(C)c1nc(Cn2nnnc2C(C)(C)C)cs1 | 75.49
45 | Cc1nc(CN2Cc3nccn3CC(CN3CCOCC3)C2)cs1.O=C(O)C(F)(F)F.O=C(O)C(F)(F)F (stereo not drawn) | -3.569
46 | CC(C)C(c1cccnc1)N(C)C(=O)Cc1c(F)cccc1F (stereo not drawn) | 1.062
47 | COCCN1CCC2(CC1)CC(CC(N)=O)c1ccc(F)cc12 (stereo not drawn) | 8.076
48 | CC(C)c1nc(CN(C)S(=O)(=O)c2cccs2)cs1 | 0.03171
49 | COC(=O)CCCC(=O)N(C)CC1Cc2ccccc2CN1C (stereo not drawn) | -6.642
50 | Cn1cccc1C(=O)OCCNC(=O)c1ccccc1 | -6.195
51 | COc1cccc(-c2noc(C3CCN(Cc4ccncc4)C3)n2)c1 (stereo not drawn) | 126.2
52 | Cc1noc(C)c1CN1CC2(CCN(C(=O)c3cscn3)CC2)CC1=O | 4.447
53 | COc1ccc(-n2nc(C)c(C(C)=O)c2C)cc1CO | -7.291
